Inconclusive results are not listed. A number with no mark means an inactive call. The call rests on the fitted dose curve; in most records, active means well fitted curve in the direction sought with a large enough effect; inconclusive means small, poorly fitted or top-dose-only effect, or another doubt; inactive means no such curve, though single readings can be large or run the other way.
Target: Metallo-beta-lactamase type 2 (Klebsiella pneumoniae) (UniProt C7C422)
Test: qHTS to identify inhibitors of the New Delhi Metallo-beta-lactamase (NDM): assay validation screen against the NCATS LOPAC Collection (AID 1794843)
Conditions: NDM-1 enzyme, nitrocefin hydrolysis, absorbance 485 nm; series mostly up to 38.4 µM; activity change, negative = inhibition: at the top concentration
Outline: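 Absorbance at 485 nm from nitrocefin turnover (50 uM solution added), read at plateau, gives the read-out. Compounds in DMSO were incubated first with 2 nM final NDM-1 in pH 7.0 HEPES buffer containing 1 uM ZnSO4 and 0.01% Tween20.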
On the % scale 0 is the no-effect control and ±100 the full control effect.

Chain of Metallo-beta-lactamase type 2 (Klebsiella pneumoniae) (C7C422 whole entry, looked up): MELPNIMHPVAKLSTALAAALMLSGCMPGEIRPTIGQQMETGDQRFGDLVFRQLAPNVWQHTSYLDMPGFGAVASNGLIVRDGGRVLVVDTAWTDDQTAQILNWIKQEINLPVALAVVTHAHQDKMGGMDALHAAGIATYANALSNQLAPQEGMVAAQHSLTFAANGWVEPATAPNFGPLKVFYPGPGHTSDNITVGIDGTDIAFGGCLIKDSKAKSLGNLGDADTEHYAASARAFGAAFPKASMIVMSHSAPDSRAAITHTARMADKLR

| SMILES | activity change, negative = inhibition |
| --- | --- |
| COC(=O)C1=C(C)NC(C)=C(C(=O)OC)C1c1ccccc1[N+](=O)[O-] | 6.78% |
| CCCCN(CCCC)CC(O)c1cc(Cl)cc2c1-c1ccc(Cl)cc1/C2=C/c1ccc(Cl)cc1 (stereo unspecified) | 3.64% |
| CN1CCC[C@@H]1Cc1c[nH]c2ccc(CCS(=O)(=O)c3ccccc3)cc12 | 4.84% |
| CC(C)c1c(C(=O)Nc2ccccc2)c(-c2ccccc2)c(-c2ccc(F)cc2)n1CC[C@@H](O)C[C@@H](O)CC(=O)O | -2.21% |
| NC(=O)c1ncn([C@@H]2O[C@H](CO)[C@@H](O)[C@H]2O)n1 | -19.4% |
| COc1ccc(Cl)cc1C(=O)NCCc1ccc(S(=O)(=O)NC(=O)NC2CCCCC2)cc1 | 3.55% |
| CC1=C(CC(=O)O)c2cc(F)ccc2/C1=C\c1ccc(S(C)(=O)=O)cc1 | -0.84% |
| C[C@]12CC[C@@H]3c4ccc(O)cc4CC[C@H]3[C@@H]1CCC2=O | 0.127% |
| CNC(=O)Oc1ccc2c(c1)[C@]1(C)CCN(C)[C@@H]1N2C | 4.19% |
| NC1[C@H]2CN(c3nc4c(cc3F)c(=O)c(C(=O)O)cn4-c3ccc(F)cc3F)C[C@@H]12 (stereo partly specified) | 3.68% |
| CCCCc1ncc(/C=C(\Cc2cccs2)C(=O)O)n1Cc1ccc(C(=O)O)cc1 | 14% |
| C=Cc1c(C)c2cc3[nH]c(cc4nc(cc5nc(cc1[nH]2)C(C)=C5CCC(=O)O)C(CCC(=O)O)=C4C)c(C)c3C=C | -0.628% |
| O=C1NC(=O)[C@@]2(CCOc3ccc(F)cc32)N1 | -1.09% |
| C[C@](N)(Cc1ccc(O)cc1)C(=O)O | 1.38% |
| C#CCN(C)Cc1ccccc1 | -7.28% |
| CC(C)(C(=O)O)c1ccc(C(O)CCCN2CCC(C(O)(c3ccccc3)c3ccccc3)CC2)cc1 (stereo unspecified) | 4.28% |
